# Measured potencies and affinities stand elsewhere. Records with an inconclusive call do not appear. A number with no mark means an inactive call.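 How the source made its calls: active means signal loss with fitted half-maximal concentration at or below twice the top valid tested dose in every test run; inconclusive means runs disagree, flat 30 to 70% signal loss, or poor fit; inactive means all runs flat, opposite direction, or potency beyond limit.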
# Assay: HEK293T cytotoxicity, dose response, cytotoxicity control for miR-122 modulator project, cell-based, inhibitor set, cherry-pick, set 2 (AID 720697);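 further: 0% = median of neutral control wells and -100% = MG132 positive control wells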
# Conditions: HEK293T viability, CellTiter-Glo luminescence, 48 h; series mostly up to 26 µM; activity change, negative = cytotoxicity: at the top concentration
row,Compound,"activity change, negative = cytotoxicity"
1,COC(=O)C[C@@H]1CC[C@@H]2[C@H](COc3ccc(NC(=O)c4cc(F)cc(F)c4)cc3C(=O)N2C)O1,146%
2,CCNC(=O)C[C@H]1CC[C@@H]2[C@H](COc3ccc(NC(=O)c4cccs4)cc3C(=O)N2C)O1,128%
3,COCC(=O)NC[C@H]1N[C@H](CO)[C@H]1c1ccc(C2=CCCC2)cc1,55.1%
4,CN1C(=O)c2cc(NC(=O)c3ccc4c(c3)OCO4)ccc2OC[C@H]2O[C@@H](CC(=O)O)CC[C@@H]21,128%
5,CCN(C[C@H]1N[C@@H](CO)[C@@H]1c1ccc(C2=CCCC2)cc1)C(=O)c1ccncc1,50.2%
6,CN1C(=O)c2cc(NC(=O)Nc3ccccc3F)ccc2OC[C@@H]2O[C@H](CC(=O)O)CC[C@@H]21,20.6% [at 23.5 µM]
7,CNC(=O)C[C@H]1CC[C@H]2[C@H](COc3ccc(NC(=O)c4cccc(F)c4)cc3C(=O)N2C)O1,80%
8,O=C(NC[C@@H]1N[C@@H](CO)[C@H]1c1ccccc1)C1CCC1,14.5%
9,Cc1cc(C(=O)Nc2ccc3c(c2)C(=O)N(C)[C@@H]2CC[C@@H](CC(=O)N[C@H](C)c4ccccc4)O[C@H]2CO3)no1,37.4%
10,CCS(=O)(=O)Nc1ccc2c(c1)C(=O)N(C)C[C@@H](OC)[C@H](C)CN(CC1CCCC1)[C@H](C)CO2,52.2%
11,C[C@@H]1CN([C@H](C)CO)S(=O)(=O)c2ccc(C3=CCCC3)cc2O[C@@H]1CN(C)C(=O)c1ccc(F)cc1,24.5%
12,CN1C(=O)c2cc(NC(=O)Nc3ccccc3F)ccc2OC[C@@H]2O[C@@H](CC(=O)NCc3ccc(-c4ccccc4)cc3)CC[C@@H]21,9.96%

# — PubChem BioAssay AID720697 (Broad Institute, 2013)
